Only some compounds are listed: those with a hit (about 3.4% of all), similar ones and a draw of the others.
esBAF inh = Bmi1 luciferase reporter increase in mESCs, primary screen, esBAF inhibitor project, mouse ES cells, Bmi1 luciferase knock-in, single point; AID 602393, 2012; reporter increase, % at 12.5 µM; 24 h; 100% = twice the neutral-well signal; hit rate 2% among 350,000; in the data active = activation above about 40%; inconclusive = no clear call, values can overlap the other calls;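 also: 0% = median of the plate's neutral control wells and 100% = double that signal; a rise in the Bmi1 reporter signal indicates esBAF inhibition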
miR122 inh = miR-122 Renilla sensor signal increase in Huh7, primary screen, miR-122 inhibitor project, cell-based, single point, plate reader | Huh7 miR-122 Renilla luciferase sensor, 48 h; neutral wells = 0, positive control = 100 | activation (reporter increase), % at 12.5 µM | hit rate 0.3% among 340,000;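 active = mean replicate activation score at least 90 and every replicate individually at or above 90; inconclusive = only one of the two criteria met; inactive = neither criterion met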;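 also: higher luciferase means less miR-122 activity so hits act as miR-122 inhibitors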
Wnt bcat act = Wnt/beta-catenin pathway activators, primary screen, cell-based, plate reader, single point; hit rate 1.2% among 300,000; AID 743398, 2014; Wnt/beta-catenin reporter cell assay, activator; activation, % at 9.35 µM; in the data active = activation above about 30%, passing the limit was not always enough; inconclusive = no clear call, values can overlap the other calls;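 also: 0% = neutral control wells and 100% = positive control wells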
MITF TRPM1 HTS = activators of MITF-driven TRPM1 promoter reporter, primary screen, cell-based, SK-MEL-5, luciferase, single point | SK-MEL-5 TRPM1-promoter luciferase, 24 h; % of positive control, neutral wells = 0 | hit rate 0.75% among 300,000 | AID 588334, 2011 | activation, % at 12.5 µM;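 active = mean activation of at least 80% with every replicate also reaching 80%; inconclusive = mean reaches 80% but some replicate falls short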;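 also: 0% = neutral control wells and 100% = parthenolide positive control wells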
HIV Env fusion = inhibitors of HIV-1 Env-driven cell-cell fusion, primary screen, HeLa-JRFL effector, CEM21 target cells, luciferase | inhibition, % at 12.3 µM | hit rate 1.1% among 360,000;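 active = mean replicate inhibition score of at least 50 and every replicate individually at or above 50; inconclusive = only one of the two criteria met; inactive = mean below 50 and not all replicates reaching 50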;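 also: 0% = plate neutral controls and 100% = maraviroc near 300 nM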
Active calls of the source: *; ? = inconclusive; · = no result shown; [ ] = remark or other dose.

SMILES | esBAF inh | miR122 inh | Wnt bcat act | MITF TRPM1 HTS | HIV Env fusion
CCN(CC)S(=O)(=O)c1ccc2oc(Nc3ccccc3)nc2c1 | 70.5* | 11.6 | 9.9 | 41.5 | -32.2
O=C(C[C@H]1CC[C@@H]2[C@H](COC[C@H](O)CN2Cc2cocn2)O1)NCc1cccc(F)c1 | -4.0 | 3.3[16.7 µM] | · | · | 11.9[16.7 µM]
O=C(Nc1ccc2nc(-c3ccc(Br)o3)[nH]c2c1)c1cccs1 | 48.7* | -1.1 | · | 48.4 | ·
[O-]/[N+](=C\c1ccccc1)c1ccccc1 | 12.9 | · | 6.1 | 47.3 | -29.1
CCOc1ccc(/C=C/C(=O)Nc2cccc(C(C)=O)c2)cc1 | 58.8* | -16.9 | · | 30.8 | 0.5
CO[C@@H]1CN(C)C(=O)c2cc(NC(=O)C3CC3)ccc2OC[C@H](C)N(C(C)=O)C[C@@H]1C | 4.2 | · | · | · | ·
CN(C(=O)CCc1nnc(-c2ccc(-c3ccccc3)cc2)o1)C1CCOCC1 | -7.8 | 1.3 | 6.7 | 4.1 | 37.8
CN(C)/C=C/C(=O)/C=C/c1ccc(Cl)cc1Cl | · | · | ? | 92.4* | -64.6
COc1cccc(Nc2nc(CC(C)=O)ns2)c1 | · | 3.0 | · | 14.2 | -125.2
COc1ccc(CNC(=O)C[C@@H]2C[C@H]3c4cc(NC(=O)CN(C)C)ccc4O[C@H]3[C@H](CO)O2)cc1 | -1.8 | 1.2[16.7 µM] | · | · | -22.7[16.7 µM]
C[C@@H]1CCCCO[C@@H](CN(C)C(=O)Nc2ccc(F)cc2)[C@H](C)CN([C@@H](C)CO)C(=O)c2cc(NC(=O)c3ccncc3)ccc2O1 | 5.7 | 1.9[16.7 µM] | · | · | -7.8[16.7 µM]
CCC(=O)N1[C@H](CO)[C@@H]2c3ccccc3N(C(=O)c3ccc4c(c3)OCO4)C[C@@H]21 | -6.5 | 16.7[16.7 µM] | · | · | ·
O=C(Cc1cccnc1)N1[C@H](CO)[C@H](c2ccccc2)[C@@H]1CNCC1CCC1 | 1.1 | -8.3[16.7 µM] | · | · | ·
O=C(CN1CCOCC1)N[C@H]1CC[C@@H](CCNC(=O)C2CCC2)O[C@H]1CO | 0.1 | -5.4[16.7 µM] | · | · | -4.4[16.7 µM]
COc1cccc(C(=O)O/N=C(\N)c2ccc(C)cc2)c1 | 43.0 | 12.7 | 28.6 | 58.7 | -176.3
Cc1ccc(S(=O)(=O)N(Cc2ccc(Cl)cc2)c2ccccc2C(=O)NCc2ccco2)cc1 | · | · | · | 3.3 | 68.8*
O=C(N/N=C/c1ccco1)Nc1ccccc1 | 8.9 | -4.9 | 38.5* | 47.7 | -24.2
COc1cc2c(cc1NC(=O)c1cccnc1)oc1ccccc12 | 72.3* | 5.0 | · | 71.0 | ·
Cc1ccc2c(c1)COc1c3ccc(C(=O)N4CCOCC4)cc3nn1-2 | 56.5* | 2.3 | 42.8* | ? | -81.3
Cc1cc(C(=O)Nc2ccc3c(c2)C(=O)N(C)[C@H]2CC[C@@H](CC(=O)N[C@H](C)c4ccccc4)O[C@@H]2CO3)no1 | 0.1 | 8.3[16.7 µM] | · | · | 20.0[16.7 µM]
COc1ccccc1S(=O)(=O)N[C@H]1CC[C@@H](CC(=O)N2CCN(C)CC2)O[C@H]1CO | -3.9 | -9.5[16.7 µM] | · | · | 57.0*[16.7 µM]
C[C@H](CO)N1C[C@H](C)[C@H](CN(C)Cc2ccc(Cl)c(Cl)c2)OCCCC[C@H](C)Oc2ccc(NS(=O)(=O)c3ccc(F)cc3)cc2C1=O | -0.6 | -7.9[16.7 µM] | · | · | 88.5*[16.7 µM]
CCCNC(=O)N1C[C@@H]2[C@H](c3ccccc31)[C@@H](CO)N2Cc1ccccc1F | -0.4 | 11.5[16.7 µM] | · | · | ·
O=C(NCCc1ccc(F)cc1)c1cccs1 | 64.7* | -4.0 | 10.5 | 29.4 | ·
COc1ccccc1OCCCOc1ccc(C)cc1Br | · | · | · | ? | -14.4
SMILES | esBAF inh | miR122 inh | Wnt bcat act | MITF TRPM1 HTS | HIV Env fusion
COc1ccc2c3n([n+]([O-])c2c1)CCN=C3c1ccc(Cl)cc1 | 41.5* | -0.3 | 9.2 | 15.3 | -13.0
O=C(Nc1cccnc1)c1ccc(-c2ccccc2)cc1 | 93.0* | -3.0 | -3.6 | 65.2 | -79.3
C[C@H](CO)N1C[C@H](C)[C@@H](CN(C)C(=O)Cc2ccccc2)OCCCC[C@H](C)Oc2ccc(NC(=O)c3ccccc3)cc2C1=O | -7.9 | 4.4[16.7 µM] | · | · | -52.1[16.7 µM]
Cc1ccc(S(=O)(=O)Nc2ccc3c(c2)CC(=O)N([C@@H](C)CO)C[C@H](C)[C@H](CN(C)C(=O)NC2CCCCC2)O3)cc1 | -3.5 | -10.1[16.7 µM] | · | · | ·
Cn1c(C(=O)NCCCN2CCN(c3ccccc3F)CC2)cc2c(=O)[nH]c3ccccc3c21 | -6.8 | -2.3 | · | 2.6 | 93.6*
CN(C)C(=O)CSc1nnc(Cc2ccccc2)n1Cc1ccco1 | · | · | 0.7 | · | -2.0
